# Values joined by “and” are separate entries in the source; they are usually repeats but may differ in a detail not shown here. Equal values may be shown once. Records with an inconclusive call do not appear. A structure can be active in one record and inactive in another. Active and inactive are the calls of the source. How the source made its calls, unless noted: active means hit-call score of the fitted dose curve at least 0.9, where 1 is the maximum; inactive means score below 0.9.
# Assays:
# [1] = read-out: Transforming Growth Factor (TGFA), TGFA (gene 7039); assay: LTEA_HepaRG_TGFA: Life Technologies and Expression Analysis (LTEA) Assay for Transforming Growth Factor (TGFA) using HepaRG (AID 2283532); details: mRNA level, 48 h; actives raise or lower the signal
# Procedure, shortened: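 qRT-PCR read-out of TGFA transcript, normalized to three housekeeping genes, fitted bidirectionally against 0.5% DMSO baseline. Human HepaRG cultures received chemicals for 48 h at eight half-log concentrations, top 100 uM.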
# [2] = read-out: Transforming Growth Factor (TGFB1), TGFB1 (gene 7040); assay: LTEA_HepaRG_TGFB1: Life Technologies and Expression Analysis (LTEA) Assay for Transforming Growth Factor (TGFB1) Transporter using HepaRG (AID 2283533); details: mRNA level, 48 h; actives raise or lower the signal
# Procedure, shortened: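 TGFB1 transcript measured by qRT-PCR with normalisation to three housekeeping genes (ACTB, GAPDH, POLR2A); human HepaRG line treated in duplicate for 48 hr with an 8-point series topping at 100 uM, 0.5% DMSO vehicle, bidirectionally fitted.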
# [3] = read-out: TIMP1, TIMP1 (gene 7076); assay: LTEA_HepaRG_TIMP1: Life Technologies and Expression Analysis (LTEA) Assay for TIMP1 using HepaRG (AID 2283534); details: mRNA level, 48 h; actives raise or lower the signal
# Procedure, shortened: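 Bidirectional change in TIMP1 transcript versus 0.5% DMSO, measured by TaqMan qRT-PCR with three housekeeping genes for normalization. HepaRG human liver cells dosed 48 h in duplicate, top concentration 100 uM with half-log dilutions.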
# [4] = read-out: Tumor necrosis factor receptor 1 (TNFRSF1A), TNFRSF1A (gene 7132); assay: LTEA_HepaRG_TNFRSF1A: Life Technologies and Expression Analysis (LTEA) Assay for Tumor necrosis factor receptor 1 (TNFRSF1A) using HepaRG (AID 2283535); details: mRNA level, 48 h; actives raise or lower the signal
# Procedure, shortened: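 mRNA measured by qRT-PCR (TaqMan, Fluidigm arrays) against ACTB/GAPDH/POLR2A housekeepers after 48 h chemical exposure of HepaRG cells. Top concentration 100 uM, half-log 8-point series, duplicates; vehicle 0.5% DMSO, both fit directions.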
# [5] = read-out: Cellular tumor antigen p53 (Homo sapiens) (UniProt P04637); assay: LTEA_HepaRG_TP53: Life Technologies and Expression Analysis (LTEA) Assay for Tumor Protein P53 (TP53) using HepaRG (AID 2283537); details: mRNA level, 48 h; actives raise or lower the signal
# Procedure, shortened: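 Differentiated HepaRG cells in serum-free induction medium exposed 48 h in duplicate to 8 half-log concentrations, top 100 uM, 0.5% DMSO. TP53 mRNA by TaqMan qRT-PCR (Fluidigm), normalized to ACTB, GAPDH, POLR2A; fitted bidirectionally versus DMSO.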
# [6] = read-out: UDP glucuronosyltransferase (UGT1A1), UGT1A1 (gene 54658); assay: LTEA_HepaRG_UGT1A1: Life Technologies and Expression Analysis (LTEA) Assay for UDP glucuronosyltransferase (UGT1A1) using HepaRG (AID 2283538); details: mRNA level, 48 h; actives raise or lower the signal
# Procedure, shortened: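 HepaRG, 48 h chemical exposure (top 100 uM, half-log 8-pt, 0.5% DMSO vehicle), duplicate wells; qRT-PCR (TaqMan, Fluidigm array) for UGT1A1 mRNA, housekeeping-normalized; bidirectional curve fit vs DMSO baseline.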
# [7] = read-out: UDP glucuronosyltransferase (UGT1A6), UGT1A6 (gene 54578); assay: LTEA_HepaRG_UGT1A6: Life Technologies and Expression Analysis (LTEA) Assay for UDP glucuronosyltransferase (UGT1A6) using HepaRG (AID 2283539); details: mRNA level, 48 h; actives raise or lower the signal
# Procedure, shortened: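 Expression was quantified by TaqMan qRT-PCR on Fluidigm arrays with ACTB/GAPDH/POLR2A normalization and bidirectional fitting against 0.5% DMSO. HepaRG cells (~100,000/well) were treated in duplicate for 48 h at eight half-log concentrations up to 100 uM in serum-free induction medium.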
# [8] = read-out: X-box binding protein 1 (XBP1), XBP1 (gene 7494); assay: LTEA_HepaRG_XBP1: Life Technologies and Expression Analysis (LTEA) Assay for X-box binding protein 1 (XBP1) using HepaRG (AID 2283540); details: mRNA level, 48 h; actives raise or lower the signal
# Procedure, shortened: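 XBP1 transcript by qRT-PCR (housekeeping-normalized: ACTB, GAPDH, POLR2A) after 48 h chemical treatment of HepaRG cells, 8-point half-log series topping at 100 uM, vehicle 0.5% DMSO. Gain and loss of signal fitted relative to DMSO.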
# [9] = ATG_XTT_Cytotoxicity: Cytotoxicity Assessment in the Attagene TRANS-FACTORIAL HepG2 Assay (AID 2283584; active means hit-call score of the fitted dose curve at least 0.9, where 1 is the maximum;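 on AC50: cells exposed to compound for 24 h before reading; active means loss of viability signal versus DMSO baseline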)
# Procedure, shortened: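 Viability endpoint from XTT after 24 h chemical exposure of reporter-transfected human HepG2 liver cells; signal loss fitted relative to DMSO negative control.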
# [10] = TOX21_p53_BLA_p2_viability: Viability Assessment in the Tox21 HCT-116 p53 Agonism Beta-lactamase Assay, Phase 2 (AID 2283591; active means hit-call score of the fitted dose curve at least 0.9, where 1 is the maximum;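 further: compound exposure lasted 16 h at 37 °C; actives lower the ATP signal meaning cytotoxicity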)
# Procedure, shortened: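 HCT116 p53-bla cells, 4000/well, dosed after 5 h plating (217-fold dilution of DMSO stocks) and incubated 16 h at 37C. Viability taken as cellular ATP by CellTiter-Glo luminescence after 30 min RT; signal loss marks cytotoxicity.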
# Cellular tumor antigen p53 (Homo sapiens), sequence (P04637 whole entry, looked up): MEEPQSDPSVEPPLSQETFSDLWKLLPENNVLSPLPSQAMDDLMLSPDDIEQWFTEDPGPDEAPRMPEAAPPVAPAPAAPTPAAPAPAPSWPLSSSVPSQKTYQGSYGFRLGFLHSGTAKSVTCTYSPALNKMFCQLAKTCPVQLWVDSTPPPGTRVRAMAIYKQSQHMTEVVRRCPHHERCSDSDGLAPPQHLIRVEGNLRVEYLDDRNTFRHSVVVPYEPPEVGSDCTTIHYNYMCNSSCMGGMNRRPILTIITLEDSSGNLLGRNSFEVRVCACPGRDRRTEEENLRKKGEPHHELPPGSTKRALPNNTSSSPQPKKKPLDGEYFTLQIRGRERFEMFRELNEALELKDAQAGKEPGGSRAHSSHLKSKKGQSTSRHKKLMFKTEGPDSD
smiles,measurement,setting,value
CCOP(=S)(OCC)SCSP(=S)(OCC)OCC,outcome,[1],inactive
same,outcome,[2],inactive
same,outcome,[3],inactive
same,AC50,[4],0.214 µM (active)
same,AC50,[5],0.217 µM (active)
same,AC50,[6],14.8 µM (active)
same,outcome,[7],inactive
same,AC50,[8],0.245 µM (active)
same,outcome,[9],inactive
NC(=O)O,outcome,[1],inactive
same,outcome,[2],inactive
same,outcome,[3],inactive
same,outcome,[4],inactive
same,outcome,[5],inactive
same,outcome,[6],inactive
same,outcome,[7],inactive
same,outcome,[8],inactive
same,outcome,[9],inactive
Cc1ccccc1N,outcome,[1],inactive
same,outcome,[2],inactive
same,outcome,[3],inactive
same,outcome,[4],inactive
same,outcome,[5],inactive
same,outcome,[6],inactive
same,outcome,[7],inactive
same,outcome,[8],inactive
same,outcome,[9],inactive
same,outcome,[10],inactive
CCN1CCC2(CC1)COc1cc3c(cc12)N(C(=O)c1ccc(-c2ccc(-c4nnc(C)o4)cc2C)cc1)CC3,AC50,[1],83.8 µM (active)
same,AC50,[2],29 µM (active)
same,outcome,[3],inactive
same,AC50,[4],21.6 µM (active)
same,AC50,[5],46.8 µM (active)
same,outcome,[6],inactive
same,AC50,[7],15.4 µM (active)
same,AC50,[8],27.4 µM (active)
same,AC50,[10],54.7 µM (active)
COc1cc(-c2ccc(N)c(OC)c2)ccc1N,outcome,[1],inactive
same,outcome,[2],inactive
same,outcome,[3],inactive
same,outcome,[4],inactive
same,outcome,[5],inactive
same,AC50,[6],25.4 µM (active) and 22.1 µM (active)
same,outcome,[7],inactive
same,outcome,[8],inactive
same,outcome,[9],inactive
same,outcome,[10],inactive
CC(C)(OO)c1ccccc1,outcome,[1],inactive
same,outcome,[2],inactive
same,outcome,[3],inactive
same,outcome,[4],inactive
same,outcome,[5],inactive
same,outcome,[6],inactive
same,outcome,[7],inactive
same,outcome,[8],inactive
same,outcome,[9],inactive
same,outcome,[10],inactive
CC(C)(C)CC(C)(C)c1ccc(O)cc1,outcome,[1],inactive
same,outcome,[2],inactive
same,outcome,[3],inactive
same,outcome,[4],inactive
same,outcome,[5],inactive
same,outcome,[6],inactive
same,outcome,[7],inactive
same,outcome,[8],inactive
same,AC50,[9],26.7 µM (active) and 58.4 µM (active) and 53.9 µM (active)
same,outcome,[9],inactive
same,AC50,[10],64.5 µM (active) and 42.4 µM (active)
O=[N+]([O-])c1ccc(O)c([N+](=O)[O-])c1,outcome,[1],inactive
same,outcome,[2],inactive
same,AC50,[3],12.6 µM (active)
same,AC50,[4],4.42 µM (active)
same,AC50,[5],13.2 µM (active)
same,AC50,[6],13.2 µM (active)
same,AC50,[7],20.2 µM (active)
same,AC50,[8],13.2 µM (active)
same,outcome,[9],inactive
same,outcome,[10],inactive
Cn1sc(Cl)cc1=O,outcome,[1],inactive
same,outcome,[2],inactive
same,outcome,[3],inactive
same,outcome,[4],inactive
same,outcome,[5],inactive
same,outcome,[6],inactive
same,outcome,[7],inactive
same,outcome,[8],inactive
same,outcome,[9],inactive
same,outcome,[10],inactive
ClC1=C(Cl)[C@]2(Cl)[C@@H]3[C@@H](Cl)[C@@H](Cl)C[C@@H]3[C@@]1(Cl)C2(Cl)Cl,outcome,[9],inactive
Cc1cc(Cl)ccc1O[C@H](C)C(=O)O,outcome,[9],inactive
ClC1(Cl)C2(Cl)C3(Cl)C4(Cl)C(Cl)(Cl)C5(Cl)C3(Cl)C1(Cl)C5(Cl)C24Cl (stereo not given),outcome,[1],inactive
same,outcome,[2],inactive
same,outcome,[3],inactive
same,outcome,[4],inactive
same,outcome,[5],inactive
same,outcome,[6],inactive
same,outcome,[7],inactive
same,outcome,[8],inactive
same,outcome,[9],inactive
C[C@@H]1C[C@@H]([C@H](O)CC2CC(=O)NC(=O)C2)C(=O)[C@@H](C)C1,AC50,[1],31.1 µM (active)
same,outcome,[2],inactive
same,AC50,[3],50 µM (active)
same,AC50,[4],80.6 µM (active)
same,AC50,[5],12 µM (active)
same,AC50,[6],36.2 µM (active)
same,AC50,[7],39.6 µM (active)
same,AC50,[8],16.7 µM (active)
same,outcome,[9],inactive
same,outcome,[10],inactive
Oc1cccc2cccnc12,outcome,[1],inactive
same,outcome,[2],inactive
same,outcome,[3],inactive
same,outcome,[4],inactive
same,outcome,[5],inactive
same,outcome,[6],inactive
same,outcome,[7],inactive
same,outcome,[8],inactive
same,outcome,[9],inactive
same,outcome,[10],inactive
O=c1[nH]c(=O)[nH]c(=O)[nH]1,outcome,[1],inactive
same,outcome,[2],inactive
same,outcome,[3],inactive
same,outcome,[4],inactive
same,outcome,[5],inactive
same,outcome,[6],inactive
same,outcome,[7],inactive
same,outcome,[8],inactive
same,outcome,[9],inactive
CCN(CC)C(=O)Cl,outcome,[9],inactive
CN(C)N=O,outcome,[1],inactive
same,outcome,[2],inactive
same,outcome,[3],inactive
same,outcome,[4],inactive
same,outcome,[5],inactive
same,outcome,[6],inactive
same,outcome,[7],inactive
same,outcome,[8],inactive
same,outcome,[9],inactive
CC(=O)C(Cl)C(=O)N(C)C (stereo not given),outcome,[9],inactive
CCOP(=S)(OCC)Oc1nc(Cl)c(Cl)cc1Cl,outcome,[1],inactive
same,outcome,[2],inactive
same,outcome,[3],inactive
same,outcome,[4],inactive
same,outcome,[5],inactive
same,AC50,[6],50 µM (active)
same,outcome,[7],inactive
same,outcome,[8],inactive
same,outcome,[10],inactive
O=C(O)C(F)(F)C(F)(F)C(F)(F)C(F)(F)C(F)(F)C(F)(F)F,outcome,[1],inactive
same,outcome,[2],inactive
same,outcome,[3],inactive
same,outcome,[4],inactive
same,outcome,[5],inactive
same,outcome,[6],inactive
same,outcome,[7],inactive
same,outcome,[8],inactive
same,outcome,[9],inactive
O=C(Nc1ccc2[nH]ccc2c1)c1cc2cc(F)ccc2n1Cc1cccc(F)c1,AC50,[1],29.3 µM (active)
same,outcome,[2],inactive
same,AC50,[3],81.9 µM (active)
same,outcome,[4],inactive
same,AC50,[5],12.4 µM (active)
same,AC50,[6],50 µM (active)
same,AC50,[7],30.2 µM (active)
same,outcome,[8],inactive
ClCC(Cl)CCl,outcome,[1],inactive
same,outcome,[2],inactive
same,outcome,[3],inactive
same,outcome,[4],inactive
same,outcome,[5],inactive
same,outcome,[6],inactive
same,outcome,[7],inactive
same,outcome,[8],inactive
same,outcome,[9],inactive
same,outcome,[10],inactive
